Experimental data taken from PubChem BioAssay AID1259336 (Sattelle Laboratory, UCL Respiratory, Division of Medicine, …, 2017).
The source made the active and inactive calls. Cut-off read from the data, not from the text of the source: active = log2 fold change growth below about -1.8; inactive = the rest.

Assay: C. elegans growth inhibition, whole organism, log2 fold change (AID 1259336);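 note: growth scored by imaging after five days at 20 °C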
Settings: anthelmintic screen, hits give low values

log2 fold change growth, inactive:
c1ccc(Oc2ccc(-c3cc(CN4CCOCC4)[nH]n3)cc2)cc1 0.284
CCCCS(=O)(=O)Nc1ccc2cnn(C)c2c1 0.414
Cc1cccnc1NC(=O)c1cccc(OCc2c(C)noc2C)c1 0.0511
Oc1c(I)cc(I)c2cccnc12 0.0616
COc1cccc(-c2nc3c(N4CCCC4)cccc3n2C[C@H]2CCCN2)n1 0.434
CCOc1ccccc1N[C@@H](C)C(=O)Nc1cc(C(F)(F)F)ccc1N1CCOCC1 -1.5
CC(C)(C)c1cnc(NC(=O)c2ccccc2O)s1 0.155
O=C(C1CCN(c2nnnn2-c2ccccc2)CC1)N1CCc2ccccc2C1 -0.288
NC(=O)c1cc(-c2ccsc2)ccc1OCCOc1ccccc1 0.0714
FC(F)(F)c1ccc(N(c2cccnc2)C2CCN(c3ccc(C(F)(F)F)cn3)CC2)cc1 -0.44
c1ccc(-c2nc(NC3CCCCC3)cc(C3CC3)n2)nc1 -0.0356
Cc1cc(C)n(-c2ccc(NC(=O)C3CCN(Cc4cnc(C)s4)CC3)cc2)n1 0.442
CC1(O)CC(c2nc(-c3ccc4ccc(-c5ccccc5)nc4c3)c3c(N)nccn23)C1 (stereo unspecified) -0.23
CN1CCN(c2nccc3[nH]c(-c4ccc(F)c(F)c4)nc23)CC1 -0.373
CN1CCC(c2cc(-c3ccncc3)c(-c3ccc(F)cc3)[nH]2)CC1 -0.12
Nc1ncnc2n[nH]c(Cc3cccc4ccccc34)c12 0.242
